# HSF1 inhib – HSF1 inhibition; AID 2098; activity change, negative = inhibition, % at 7.5 µM (by protocol); NIH3T3-HGL HSE-luciferase, MG132-induced, luminescence 8 h; active compounds read low; 300,000 tested, 0.77% active;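 active means more than half of replicate wells show activity change below -50%, luminescence cut by over half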;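 further: luciferase reports HSF-1 transcriptional activity via heat shock element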
# HSP90 refold inh – blocks HSP90-mediated luciferase refolding in reticulocyte lysate. 290,000 tested, 0.91% active. Rabbit reticulocyte lysate, luciferase refolding luminescence, 3 h. inhibition, % at 5.6 µM;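 active means inhibition above the screen-wide mean plus 3 SD, computed separately per campaign, cut at about 16% in these data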;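 further: inhibitors lower the luminescence because luciferase stays unfolded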
# HSF-1 act – increases HSF-1 driven luciferase reporter signal; 300,000 tested, 1.7% active; activation, % at 9 µM; NIH3T3-HGL HSF-1 luciferase reporter, MG132, 8 h; 100% = twice DMSO control signal;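 active means mean replicate activation of at least 50% with a set share of replicates each reaching 50%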
# ARNT TACC3 PPI – ARNT/TACC3 interaction disruption | Q9Y6A5 | AID 623870 | 390,000 tested, 0.66% active | inhibition, % at 9.99 µM | AlphaScreen His-ARNT PAS-B/GST-TACC3 binding, luminescence; TACC3 fragment carries E629A point mutation;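 active means mean inhibition of replicates at least 50% and at least half of replicates each reaching 50%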
# HIF act – HIF pathway transcriptional activation; U2OS HRE-luciferase reporter, luminescence; normalized: DMSO 0%, desferrioxamine 100%; activation, % at 7.5 µM (by protocol); 300,000 tested, 0.32% active; AID 1910;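 active means mean activation of at least 10% of the iron chelator positive control signal, with at least half of replicates also reaching 10%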
# AlphaScreen ctr – counter-screen for ARNT/TACC3 inhibitors: AlphaScreen artifacts; shares compounds with ARNT TACC3 PPI; His-ARNT PASB-GST AlphaScreen artifact counter-screen, luminescence; AC50, µM (highest dose often 68 µM); 1,200 tested, 50% active; AID 651705;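 active means every separate test run was called active for a drop in luminescence, with AC50 within twice the top valid dose, actives reach about 71 µM in these data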
# A number is an active result; – = inactive; · = not tested or not shown. Only some compounds are listed: those with a hit (about 3.1% of all), similar ones and a draw of the others.
SMILES,HSF1 inhib,HSP90 refold inh,HSF-1 act,ARNT TACC3 PPI,HIF act,AlphaScreen ctr
Cc1c(CC(=O)O)c(=O)oc2cc(OCc3ccc(F)cc3F)ccc12,–,–,–,–,–,·
O=C(C[C@@H]1CC[C@H](NC(=O)CN2CCOCC2)[C@H](CO)O1)NCCc1ccncc1,·,·,·,57,·,–
COc1ccc(NC(=O)Nc2ccc3c(c2)[C@@H]2C[C@H](CC(=O)N4CCc5ccccc5C4)O[C@H](CO)[C@@H]2O3)cc1,·,·,·,–,·,·
O=C(Nc1ccc2c(c1)[C@@H]1C[C@H](CC(=O)N3CCc4ccccc4C3)O[C@@H](CO)[C@@H]1O2)c1ccc2c(c1)OCO2,·,·,·,51,·,49µM
CCC(=O)NC(C)c1cc(Cl)c2cccnc2c1O (stereo not drawn),·,·,·,61,·,43µM
O=C(O)Cc1ccccc1C(=O)O,–,–,–,–,–,·
COc1cccc(-c2ccc3c(c2)[C@H]2[C@H](CCN2C(=O)C2CCOCC2)[C@@H](CO)N3)c1,·,·,·,–,·,·
COC(=O)c1ccccc1-c1ccc(C(c2c(C)[nH][nH]c2=O)c2c(C)[nH][nH]c2=O)o1,–,–,–,60,–,–
Cc1cccc(C(=O)NC(C(=O)Nc2nc(-c3ccccn3)cs2)C(C)C)c1 (stereo not drawn),–,–,–,–,–,·
O=C(O)CSc1cccc2cccnc12,–,–,–,60.1,–,–
C[C@H]1CN([C@@H](C)CO)S(=O)(=O)c2ccc(C#CC3CC3)cc2O[C@@H]1CN(C)C,·,·,·,–,·,·
CO[C@@H]1CN(C)C(=O)c2ccc(NC(=O)C3CCOCC3)cc2OC[C@@H](C)N(C(=O)c2ccccc2)C[C@@H]1C,·,·,·,–,·,·
COc1cc2c(cc1OC)-c1cc(Nc3cccc(C)c3)nc(=O)n1CC2,–,–,–,53,–,–
CC(C)(C)c1ccc(OCCNC(=O)c2ncn[nH]2)cc1,–,–,–,77,–,–
Nc1ccc(/C=C/C(=O)c2ccco2)cc1,–,–,–,–,–,·
O=C(COC(=O)c1ccc([N+](=O)[O-])s1)NCc1ccccc1,–,–,–,26,–,–
COc1ccc(NC(=O)N[C@@H]2CC[C@H](CCn3cc(-c4ccccn4)nn3)O[C@H]2CO)cc1,·,·,·,59,·,50µM
Cc1noc(C)c1NC(=O)Nc1ccc2c(c1)C(=O)N([C@@H](C)CO)C[C@H](C)[C@H](CN(C)Cc1ccc(C(F)(F)F)cc1)O2,·,·,·,–,·,·
CC1(C)Cc2c(sc3nc4n(-c5ccccc5)c(=O)c(CCC(=O)O)nn4c(=O)c23)CO1,–,–,–,57,–,–
O=C(Nc1nc(-c2ccccn2)cs1)c1ccc(Cl)s1,–,–,223,59,·,28µM
COc1ccc(-c2cc(NCc3ccccn3)n3ncnc3n2)cc1,–,–,–,52,–,–
CCOc1ccccc1C(=O)OCC(=O)Nc1nnc(-c2ccccc2)o1,–,·,–,54,–,–
Cc1ccccc1-c1ccc([C@H]2[C@H]3CN(S(=O)(=O)c4cn(C)cn4)CCCCN3[C@H]2CO)cc1,·,·,·,–,·,·
C[C@H](CO)N1C[C@H](C)[C@@H](CN(C)S(=O)(=O)c2ccc(Cl)cc2)Oc2ccc(NS(=O)(=O)c3ccc(F)cc3)cc2CC1=O,·,·,·,–,·,·
O=S(=O)(N[C@@H]1CC[C@H](CCn2cc(-c3ccccn3)nn2)O[C@H]1CO)c1cccc(F)c1,·,·,·,83.7,·,44.5µM
SMILES,HSF1 inhib,HSP90 refold inh,HSF-1 act,ARNT TACC3 PPI,HIF act,AlphaScreen ctr
Cc1noc(C)c1NC(=O)Nc1ccc2c(c1)CC(=O)N([C@H](C)CO)C[C@@H](C)[C@H](CN(C)Cc1ccc(Oc3ccccc3)cc1)O2,·,·,·,–,·,·
COc1ccc(S(=O)(=O)N(C)C[C@H]2Oc3ncc(C#CC4(O)CCCC4)cc3C(=O)N([C@H](C)CO)C[C@H]2C)cc1,·,·,·,–,·,·
COc1ccccc1-c1nnc(NC(=O)Cc2ccccc2)o1,–,–,–,54,–,–
COc1ccc(NC(=O)Nc2ccc3c(c2)C(=O)N([C@@H](C)CO)C[C@H](C)[C@H](CN(C)S(=O)(=O)c2ccc(Cl)cc2)OCCCC[C@@H](C)O3)cc1,·,·,·,–,·,·
O=C(N/N=C/c1ccccc1)c1cccc2ccccc12,–,·,–,–,–,·
Cc1cc(C(=O)Cn2nc(C(=O)O)c3ccccc3c2=O)c(C)n1-c1cccc(C(F)(F)F)c1,–,–,–,–,–,·
O=C(N[C@H]1CC[C@@H](CCn2cc(-c3ccccn3)nn2)O[C@H]1CO)c1ccncc1,·,·,·,65,·,31µM
C[C@H]1CN([C@@H](C)CO)C(=O)c2cccc(NC(=O)c3nc4ccccc4s3)c2O[C@@H]1CN(C)Cc1ccc(-c2ccccc2)cc1,·,·,·,–,·,·
COc1ccc(/C=N/n2c(C)nc3ccccc3c2=O)cc1,–,–,–,–,–,·
Cc1cccc(Nc2nc(-c3ccccn3)nnc2-c2ccccc2)n1,·,·,·,·,·,0.53µM
CCC(c1nnnn1Cc1ccccc1)N(Cc1ccco1)Cc1cc2cc(OC)ccc2[nH]c1=O (stereo not drawn),–,–,–,–,–,·
C/C(=C\C(=O)c1ccccc1)Nc1ccc(N2CCOCC2)cc1,–,–,–,39,–,–
c1cncc(-c2nc(NCCCn3ccnc3)c3ccccc3n2)c1,–,–,–,63,–,66µM
CC(=O)NC(c1ccc(Cl)cc1Cl)c1ccc2cccnc2c1O (stereo not drawn),–,–,–,66,246,22µM
Oc1ccc(/C=N/Nc2ncc(Br)cn2)c(O)c1,–,–,79,57,19,30µM
O=C(CSc1ccc(-c2ccccn2)nn1)c1ccccc1,–,–,–,75,–,15µM
C#CCOc1ccc(OC)cc1C(c1c(C)[nH][nH]c1=O)c1c(C)[nH][nH]c1=O,–,–,–,37,–,–
CC1=C(Nc2ccc(C(=O)O)cc2)C(=O)c2ccccc2C1=O,–,–,–,–,–,·
CCN(C(=O)COC(=O)c1cc(OC)ccc1Br)C1CCS(=O)(=O)C1 (stereo not drawn),·,·,·,–,·,·
CN1c2ccc(-c3cccc(F)c3)cc2[C@@H]2[C@@H](CCN2C(=O)c2ccccc2F)[C@H]1CO,·,·,·,–,·,·
COc1ccc(CCNC(=O)/C=C/c2ccco2)cc1OC,–,–,–,–,–,·
Cc1cccc(S(=O)(=O)N[C@H]2CC[C@@H](CCn3cc(-c4ccccn4)nn3)O[C@@H]2CO)c1,·,·,·,102,·,44µM
CCOc1cc(/C=N/Nc2ncc(C)c(=O)[nH]2)ccc1O,–,–,–,54.4,–,–
COc1cc(C(=O)NCc2nnc(SCC(=O)Nc3nccs3)o2)cc(OC)c1OC,–,–,–,69,–,–
C#CCOCCOCCOCCNc1nc(N2CCN(C(=O)Cn3cc(CC(C)O)nn3)CC2)nc(N2CCN(C(=O)[C@H](CCCCN)n3cc(CCC(=O)O)nn3)CC2)n1 (stereo partly drawn),–,–,–,–,–,·
COc1ccc(NC(=O)Nc2ccc3c(c2)C(=O)N([C@@H](C)CO)C[C@@H](C)[C@@H](CN(C)C(=O)Nc2ccc4c(c2)OCO4)O3)cc1,·,·,·,–,·,·
O=S(=O)(N[C@@H]1CC[C@@H](CCn2cc(-c3ccccn3)nn2)O[C@H]1CO)c1cccc(Cl)c1,·,·,·,66,·,41µM
COc1ccc(C(=O)Nc2nc3ccccc3[nH]2)cc1S(=O)(=O)N1CCOCC1,–,–,–,51,–,–
